Reference: PubChem BioAssay
Values joined by “and” are separate entries in the source; they are usually repeats but may differ in a detail not shown here. Equal values may be shown once. Active and inactive are the calls of the source.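 Rule for the calls, unless noted: active = compounds whose cell count with miR-34 switched on is under 0.7 times the count with it off; inactive = the rest.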

Columns and labels:
[1] = LFS_MB_1R medulloblastoma cell growth inhibition, synergistic combos for chromothripsis tumors, cisplatin or BGB combos (AID 1671452; in the data active = inhibition above about 80%;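 note: cells exposed for 96 hours before readout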); details: LFS_MB_1R medulloblastoma cells, stronger effect = higher value
[2] = HTB85 osteosarcoma cell growth inhibition, synergistic combos for chromothripsis tumors, BGB or cisplatin IC20 combos (AID 1671453; in the data active = inhibition above about 80%;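 note: cells exposed for 96 hours before readout; 0% = vehicle DMSO and 100% = high DMSO killing control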); details: HTB85 osteosarcoma cells, drug combinations, stronger effect = higher value
[3] = CRL2098 osteosarcoma cell growth inhibition, synergistic combos for chromothripsis tumors, BGB or cisplatin IC20 combos (AID 1671454; in the data active = inhibition above about 80%;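 note: cells exposed for 96 h before readout; 0% = vehicle DMSO and 100% = killing by high DMSO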); details: CRL2098 osteosarcoma cells, drug combinations, stronger effect = higher value
[4] = HD-MB03 medulloblastoma cell growth inhibition, synergistic combos for chromothripsis tumors, BGB or cisplatin IC20 combos (AID 1671455; in the data active = inhibition above about 83%;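 note: 0% = vehicle DMSO and 100% = high DMSO as cytotoxic control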); details: HD-MB03 medulloblastoma cells, stronger effect = higher value
[5] = sensitizers of A549 cells to miR-34 induction, primary screen, imaging, A549 dox-inducible miR-34, nuclei and caspase counts (AID 1347080); details: A549 miR-34 inducible, Hoechst nuclei count, 48 h
[6] = survival rescue of mitochondrial mutant cells in low glucose, primary screen, MELAS cybrids, Rieske KO mouse fibroblasts, CellTiter-Glo (AID 1508586;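 active = mean z-score across replicates of 1.96 or higher in either the MELAS or the Rieske mutant cell line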;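 note: z relative to plate mean and SD of compound and empty wells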)
[7] = biological target: NAD(+) hydrolase SARM1 (Homo sapiens) (UniProt Q6SZW1); assay: SARM1 TIR NADase inhibitors, cell lysate, NAD-Glo luminescence (AID 1508614;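 active = compound whose remaining NAD level is above about 45 nM, limit read from the data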;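 note: higher remaining NAD means stronger inhibition of SARM1 NADase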); details: SAM-TIR HEK293T lysate NADase, at 1 µM, stronger effect = higher value
[8] = viability rescue of complex I mutant cybrids, primary screen, cell-based, galactose medium, ATP luminescence (AID 1645843;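 active = z-score of at least 1.8 in each of two replicates, scored against plate mean and spread of sample wells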;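 note: positive z means more ATP and so rescue of galactose-driven cybrid death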); details: complex I mutant cybrid cells, 72 h, stronger effect = higher value
[9] = LFS_MB_P medulloblastoma growth inhibition, cell-based, chromothripsis tumors, cisplatin or BGB combos (AID 1671449; in the data active = inhibition above about 80%;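 note: cells exposed for 96 hours; 0% = vehicle DMSO and 100% = killing by high DMSO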); details: LFS_MB_P medulloblastoma cells
[10] = HDN33 neuroblastoma growth inhibition, cell-based, chromothripsis tumors, cisplatin or BGB combos (AID 1671450; in the data active = inhibition above about 80%;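 note: cells exposed to compound for four days; 0% = vehicle DMSO and 100% = cell killing by high DMSO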); details: HDN33 neuroblastoma cells, stronger effect = higher value
[11] = ICB984 medulloblastoma cell growth inhibition, synergistic combos for chromothripsis tumors, cisplatin or BGB combos (AID 1671451; call rule not given here;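 note: cells exposed for 96 hours before readout; 0% = vehicle DMSO and 100% = killing by high DMSO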); details: ICB984 medulloblastoma cells, drug combinations, stronger effect = higher value
[12] = biological target: Mitogen-activated protein kinase 7 (Homo sapiens) (UniProt Q13164); assay: ERK5 transactivation activators in reporter cells, primary screen, cell-based, HTS (AID 1508626;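 active = luciferase signal above three times the same-plate solvent-only control wells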;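 note: luciferase driven by Gal4-ERK5 fusion binding five Gal4 sites before minimal TATA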); details: HeLa Gal4-ERK5 transactivation, 18 h, at 5 µM, stronger effect = higher value
[13] = measured here: combination with BGB IC40, at 0.05 µM
[14] = measured here: combination with cisplatin, at 0.5 µM
[15] = measured here: combination with cisplatin, at 5 µM
[16] = measured here: with BGB IC20, at 0.5 µM
[17] = measured here: with BGB IC20, at 5 µM
[18] = measured here: with cisplatin IC20, at 0.5 µM
[19] = measured here: with cisplatin IC20, at 5 µM
[20] = measured here: combination with BGB at IC20, at 0.5 µM
[21] = measured here: combination with cisplatin at IC20, at 0.5 µM
[22] = measured here: combo with BGB at IC20, at 0.5 µM
[23] = measured here: combo with cisplatin at IC20, at 0.5 µM
[24] = stronger effect = lower value, cell number ratio, induced over uninduced
[25] = measured here: relative caspase fold change +Dox/-Dox
[26] = measured here: total cells with miR-34 induction, stronger effect = lower value
[27] = measured here: total cells without miR-34 induction
[28] = MELAS cybrid survival, CellTiter-Glo 48 h, stronger effect = higher value
[29] = Rieske KO mouse fibroblast survival, CellTiter-Glo 72 h

Chain of Mitogen-activated protein kinase 7 (Homo sapiens) (Q13164 whole entry, looked up, the tested form may be a part): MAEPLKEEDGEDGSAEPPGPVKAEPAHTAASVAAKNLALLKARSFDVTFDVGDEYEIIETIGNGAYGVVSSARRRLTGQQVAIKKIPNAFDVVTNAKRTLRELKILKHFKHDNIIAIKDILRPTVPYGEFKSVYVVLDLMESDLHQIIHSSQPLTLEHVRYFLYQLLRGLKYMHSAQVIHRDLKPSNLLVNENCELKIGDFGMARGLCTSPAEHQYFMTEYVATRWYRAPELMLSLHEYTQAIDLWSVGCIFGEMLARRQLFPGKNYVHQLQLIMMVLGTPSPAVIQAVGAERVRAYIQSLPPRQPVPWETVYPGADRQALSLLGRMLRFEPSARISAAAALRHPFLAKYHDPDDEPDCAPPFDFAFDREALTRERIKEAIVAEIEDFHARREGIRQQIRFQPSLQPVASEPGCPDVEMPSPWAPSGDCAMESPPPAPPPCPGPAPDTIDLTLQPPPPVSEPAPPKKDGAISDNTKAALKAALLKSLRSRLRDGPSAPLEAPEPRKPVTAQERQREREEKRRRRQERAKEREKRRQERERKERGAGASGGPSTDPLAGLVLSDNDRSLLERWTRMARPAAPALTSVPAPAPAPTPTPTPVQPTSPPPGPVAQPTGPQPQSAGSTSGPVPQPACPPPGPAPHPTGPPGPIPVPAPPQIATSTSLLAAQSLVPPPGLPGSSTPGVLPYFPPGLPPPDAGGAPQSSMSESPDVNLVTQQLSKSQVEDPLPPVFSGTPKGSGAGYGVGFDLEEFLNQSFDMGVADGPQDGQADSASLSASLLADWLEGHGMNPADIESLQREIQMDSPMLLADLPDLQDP
Chain of NAD(+) hydrolase SARM1 (Homo sapiens) (Q6SZW1 whole entry, looked up): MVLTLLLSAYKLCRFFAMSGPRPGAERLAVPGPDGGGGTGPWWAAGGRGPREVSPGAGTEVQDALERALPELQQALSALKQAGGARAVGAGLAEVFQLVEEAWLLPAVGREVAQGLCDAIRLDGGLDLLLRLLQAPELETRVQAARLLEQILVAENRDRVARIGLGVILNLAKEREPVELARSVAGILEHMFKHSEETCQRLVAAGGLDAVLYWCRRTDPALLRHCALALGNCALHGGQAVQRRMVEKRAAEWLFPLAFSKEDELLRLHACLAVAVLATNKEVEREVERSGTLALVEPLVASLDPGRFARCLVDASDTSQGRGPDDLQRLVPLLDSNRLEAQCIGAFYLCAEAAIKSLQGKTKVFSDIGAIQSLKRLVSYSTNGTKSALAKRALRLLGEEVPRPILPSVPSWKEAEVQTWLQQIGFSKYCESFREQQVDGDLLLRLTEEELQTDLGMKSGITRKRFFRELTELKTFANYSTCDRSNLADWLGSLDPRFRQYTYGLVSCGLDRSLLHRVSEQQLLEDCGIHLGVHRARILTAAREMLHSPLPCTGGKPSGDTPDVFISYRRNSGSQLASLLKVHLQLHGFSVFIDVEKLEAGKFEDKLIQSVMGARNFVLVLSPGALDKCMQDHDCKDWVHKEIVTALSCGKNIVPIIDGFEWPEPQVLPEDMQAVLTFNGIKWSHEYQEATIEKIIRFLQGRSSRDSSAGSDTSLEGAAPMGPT

## CCN1CCN(c2cc3c(cc2F)c(=O)c(C(=O)O)cn3C2CC2)CC1
[1]; [13]
  inhibition: -29.3%
[1]; [14]
  inhibition: -5.5%
[1]; [15]
  inhibition: -5.5%
[2]; at 0.5 µM
  inhibition: 4.78% (inactive)
[2]; [16]
  inhibition: -19%
[2]; [17]
  inhibition: -4.03%
[2]; [18]
  inhibition: 19.5%
[2]; [19]
  inhibition: -34%
[2]; single agent, at 5 µM
  inhibition: -31.7%
[3]; at 0.5 µM
  inhibition: -28.3% (inactive)
[3]; [20]
  inhibition: -35.5%
[3]; [21]
  inhibition: -26.8%
[4]; at 0.5 µM
  inhibition: -4.62% (inactive)
[4]; [22]
  inhibition: -3.92%
[4]; [23]
  inhibition: -4.26%

## C[C@H]1COc2c(C3(N)CC3)c(F)cc3c(=O)c(C(=O)O)cn1c23
[5]; [24]
  fold change: 0.94 (inactive) and 0.878 (inactive)
[5]; [25]
  fold change: 0.784 and 0.738
[5]; [26]
  cell count: 8060 and 10100
[5]; [27]
  cell count: 8570 and 11500
[6]; [28]
  z-score: 0.246 (inactive)
[6]; [29]
  z-score: -0.0845
[7]
  remaining NAD: 10 nM (inactive)
[8]
  z-score: 0.735 (inactive)
[9]; at 0.5 µM, stronger effect = higher value
  inhibition: -4.46% (inactive)
[9]; measured here: combination with BGB IC20, at 0.005 µM
  inhibition: -13%
[9]; measured here: combination with BGB IC40, at 0.005 µM
  inhibition: -17.8%
[9]; [13]
  inhibition: -33.8%
[9]; measured here: combination with cisplatin, at 0.5 µM, stronger effect = higher value
  inhibition: -7.85%
[9]; measured here: combination with cisplatin, at 5 µM, stronger effect = higher value
  inhibition: -33.3%
[10]; BGB combo, at 5 µM
  inhibition: -18.1%
[10]; at 0.5 µM
  inhibition: -10.4% (inactive)
[10]; cisplatin combo, at 5 µM
  inhibition: -7.06%
[10]; measured here: with BGB IC20 combination, at 0.5 µM
  inhibition: -22.3%
[10]; measured here: with cisplatin IC20 combination, at 0.5 µM
  inhibition: -3.47%
[10]; single agent, at 5 µM
  inhibition: -13.5%
[11]; BGB IC20 combo, at 0.005 µM
  inhibition: -21.1%
[11]; BGB IC40 combo, at 0.005 µM
  inhibition: 4.03%
[11]; BGB IC40 combo, at 0.05 µM
  inhibition: -27.4%
[11]; at 0.5 µM
  inhibition: -17.9% (inactive)
[11]; cisplatin combo, at 0.05 µM
  inhibition: -30.9%
[11]; cisplatin combo, at 0.5 µM
  inhibition: -13.3%
[11]; cisplatin combo, at 5 µM
  inhibition: -41.9%
[11]; measured here: 5 uM single agent, at 5 µM
  inhibition: -29.9%
[1]; at 0.5 µM
  inhibition: -26.1% (inactive)
[1]; [13]
  inhibition: -41.4%
[1]; [14]
  inhibition: -26.2%
[1]; [15]
  inhibition: -29.7%
[2]; at 0.5 µM
  inhibition: -9.68% (inactive)
[2]; [16]
  inhibition: -30.1%
[2]; [17]
  inhibition: -48.1%
[2]; [18]
  inhibition: -17.4%
[2]; [19]
  inhibition: -41%
[2]; single agent, at 5 µM
  inhibition: 3.14%
[3]; at 0.5 µM
  inhibition: -44.1% (inactive)
[3]; [20]
  inhibition: -27.6%
[3]; [21]
  inhibition: -41.6%
[4]; at 0.5 µM
  inhibition: -8.87% (inactive)
[4]; [22]
  inhibition: -6%
[4]; [23]
  inhibition: -11.8%

## C[n+]1ccccc1/C=N/O
[5]; [24]
  fold change: 0.951 (inactive) and 0.91 (inactive)
[5]; [25]
  fold change: 1.53 and 0.982
[5]; [26]
  cell count: 10700 and 9130
[5]; [27]
  cell count: 11200 and 10000
[6]; [28]
  z-score: 0.437 (inactive)
[6]; [29]
  z-score: -0.00254
[7]
  remaining NAD: 10 nM (inactive)
[12]
  luciferase signal: 84 AU (inactive)
[8]
  z-score: 0.085 (inactive)

## CCOC(=O)OC(C)OC1=C(C(=O)Nc2ccccn2)N(C)S(=O)(=O)c2ccccc21 (stereo not given)
[5]; [24]
  fold change: 0.948 (inactive) and 0.916 (inactive) and 0.845 (inactive)
[5]; [25]
  fold change: 1.05 and 0.416 and 1.29
[5]; [26]
  cell count: 9250 and 8630 and 9370
[5]; [27]
  cell count: 9750 and 9420 and 11100
[6]; [28]
  z-score: -0.123 (inactive) and 0.743 (inactive) and 0.745 (inactive)
[6]; [29]
  z-score: -0.115 and 1.2 and 1.74
[7]
  remaining NAD: 10 nM (inactive)
[8]
  z-score: 0.855 (inactive) and 0.87 (inactive)

## NC(N)=Nc1nc(CSCC/C(N)=N/S(N)(=O)=O)cs1
[5]; [24]
  fold change: 0.977 (inactive) and 0.894 (inactive) and 0.942 (inactive)
[5]; [25]
  fold change: 1.04 and 0.96 and 0.999
[5]; [26]
  cell count: 10400 and 8060 and 10100
[5]; [27]
  cell count: 10600 and 9010 and 10700
[6]; [28]
  z-score: 0.33 (inactive) and 1.06 (inactive)
[6]; [29]
  z-score: 0.0847 and 0.907
[7]
  remaining NAD: 10 nM (inactive)
[12]
  luciferase signal: 72 AU (inactive)
[8]
  z-score: 0.125 (inactive) and 0.38 (inactive)

## CCN1CC(CCN2CCOCC2)C(c2ccccc2)(c2ccccc2)C1=O (stereo not given)
[5]; [24]
  fold change: 0.947 (inactive) and 1 (inactive)
[5]; [25]
  fold change: 1.42 and 1.3
[5]; [26]
  cell count: 7960 and 7680
[5]; [27]
  cell count: 8400 and 7650
[6]; [28]
  z-score: -0.295 (inactive) and -0.762 (inactive)
[6]; [29]
  z-score: -0.241 and -0.506
[7]
  remaining NAD: 10 nM (inactive)
[8]
  z-score: 0.71 (inactive)

## COC(=O)CCc1ccc(OCC(O)CNC(C)C)cc1 (stereo not given)
[5]; [24]
  fold change: 0.896 (inactive) and 0.841 (inactive) and 0.908 (inactive)
[5]; [25]
  fold change: 0.838 and 0.901 and 1.51
[5]; [26]
  cell count: 9510 and 7720 and 9690
[5]; [27]
  cell count: 10600 and 9170 and 10700
[6]; [28]
  z-score: -0.164 (inactive) and -0.834 (inactive) and -0.539 (inactive)
[6]; [29]
  z-score: -0.149 and -1.1 and -1.41
[8]
  z-score: 0.52 (inactive) and 0.07 (inactive)

## O=C(Cn1ccnc1[N+](=O)[O-])NCCO
[5]; [24]
  fold change: 0.871 (inactive) and 0.832 (inactive)
[5]; [25]
  fold change: 1.39 and 4.67
[5]; [26]
  cell count: 8390 and 10900
[5]; [27]
  cell count: 9630 and 13100
[6]; [28]
  z-score: -0.801 (inactive)
[6]; [29]
  z-score: -0.143
[12]
  luciferase signal: 76 AU (inactive)

## Cc1ccc(C(=O)c2ccc(CC(=O)O)n2C)cc1
[5]; [24]
  fold change: 0.916 (inactive) and 0.846 (inactive) and 0.923 (inactive)
[5]; [25]
  fold change: 1.2 and 2.52 and 1.03
[5]; [26]
  cell count: 9430 and 10400 and 9670
[5]; [27]
  cell count: 10300 and 12300 and 10500
[6]; [28]
  z-score: 0.498 (inactive) and 0.311 (inactive)
[6]; [29]
  z-score: 0.161 and -0.684
[7]
  remaining NAD: 10 nM (inactive)
[12]
  luciferase signal: 84 AU (inactive)
[8]
  z-score: 1.02 (inactive)

## COc1cc2c3cc1Oc1cc(ccc1O)C[C@@H]1c4c(cc(OC)c(O)c4Oc4ccc(cc4)C[C@@H]3N(C)CC2)CC[N+]1(C)C
[5]; [24]
  fold change: 0.869 (inactive) and 0.934 (inactive)
[5]; [25]
  fold change: 2.84 and 1.19
[5]; [26]
  cell count: 11500 and 10000
[5]; [27]
  cell count: 13300 and 10700
[6]; [28]
  z-score: -0.392 (inactive)
[6]; [29]
  z-score: -0.225
[7]
  remaining NAD: 10 nM (inactive)
[12]
  luciferase signal: 32 AU (inactive)
[8]
  z-score: 0.605 (inactive)
